Source: PubChem BioAssay
AmpC detergent = AmpC beta-lactamase inhibition with detergent present; P00811; AmpC hydrolysis of nitrocefin, absorbance 480 nm, 0.01% Triton; Potency, µM (doses to about 114 µM), usual class: inhibitors; actives 0.041% (n = 370,000); AID 485294; note: nearly all actives have a fitted effect of over 25% in size
Target sequence (P00811 whole entry, looked up): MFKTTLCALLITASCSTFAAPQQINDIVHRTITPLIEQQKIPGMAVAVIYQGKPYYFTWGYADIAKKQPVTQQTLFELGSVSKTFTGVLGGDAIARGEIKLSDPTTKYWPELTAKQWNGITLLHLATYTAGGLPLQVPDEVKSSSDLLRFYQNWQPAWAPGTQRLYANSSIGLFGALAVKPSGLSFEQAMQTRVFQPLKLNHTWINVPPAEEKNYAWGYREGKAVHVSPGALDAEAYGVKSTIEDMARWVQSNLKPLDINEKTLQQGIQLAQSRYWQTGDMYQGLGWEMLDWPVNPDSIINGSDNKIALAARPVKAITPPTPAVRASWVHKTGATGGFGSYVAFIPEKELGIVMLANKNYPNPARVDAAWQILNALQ
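20 mM phosphate pH 7.0 + 0.01% (detergent screen) or 0.0001% Triton X-100; 5.3 nM AmpC reagent; cpd preinc 15 min RT; nitrocefin (800 uM stock) to start; A480 q20 s × 4 min; Activity was normalised to no-enzyme and no-compound control wells.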
Pf growth 96h = P. falciparum growth inhibition at 96 hour, primary screen for plastid delayed-death inhibitors; Potency, µM (doses to about 28.7 µM), usual class: inhibitors; AID 504834; actives 6.9% (n = 320,000); P. falciparum luciferase reporter growth, 96 h
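Erythrocytes infected with luciferase-expressing P. falciparum were dispensed at 2% hematocrit and 0.05% parasitemia (final), then incubated with compounds 96 hours at 37 C in 5% CO2. Luminescence after detection reagent addition reported growth.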
Sm TGR inh = inhibitors of Schistosoma mansoni thioredoxin glutathione reductase | Q962Y6 | purified TGR, DTNB reduction, TNB absorbance 405 nm | Potency, µM (series often up to 114 µM), hits mostly inhibitors | actives 3% (n = 360,000) | AID 485364; note: nearly all actives have a fitted effect of over 60% in size
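TGR 20 nM + NADPH 100 uM (dispensed conc.), cpd preinc 15 min RT; start with NADPH (500 uM addition) then DTNB (15 mM addition). Kinetic TNB absorbance, 405 nm filter. Four-parameter Hill fit across titration.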
AmpC inh no detg = AmpC beta-lactamase inhibition without detergent. AmpC nitrocefin hydrolysis, absorbance 480 nm, 0.0001% Triton. Potency, µM (highest dose often 57.1 µM), hits mostly inhibitors. actives 0.52% (n = 330,000). P00811; note: nearly all actives have a fitted effect of over 20% in size
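AmpC (5.3 nM in the dispensed reagent) in 20 mM phosphate pH 7.0 with 0.01% (detergent screen) or 0.0001% Triton X-100 was preincubated with compounds for 15 min at room temperature. Nitrocefin was then added from an 800 uM solution, and hydrolysis was followed at 480 nm.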
SARS PLpro yeast = inhibitors of SARS-CoV papain-like protease in yeast; actives 0.19% (n = 330,000); S. cerevisiae expressing SARS-CoV PLpro, growth rescue; Potency, µM (doses to about 32.9 µM), actives largely listed as activators; calls by dose curve; note: nearly all actives have a fitted effect of over 55% in size
Pf growth 48h = P. falciparum growth inhibition at 48 hours (one generation); actives 5.9% (n = 310,000); P. falciparum luciferase growth in erythrocytes, 48 h; Potency, µM (doses to about 28.7 µM), usual class: inhibitors
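Growth was read as firefly luciferase luminescence after a 48 h, 37 C, 5% CO2 exposure of compounds to reporter-bearing P. falciparum cultures (0.1% parasitemia, 2% hematocrit final) in Albumax-supplemented RPMI 1640.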
Hits are given with their value; – = inactive; ? = inconclusive; · = not tested or not shown. Compounds with a hit are over-represented: about 12% of the library has one in this group of screens. Unless noted, calls come from the whole dose curve; as a rule, active = well fitted curve in the direction sought with a large enough effect; inconclusive = small, poorly fitted or top-dose-only effect, or another doubt; inactive = no such curve, though single readings can be large; an effect the other way counts as inactive or inconclusive.

SMILES	AmpC detergent	Pf growth 96h	Sm TGR inh	AmpC inh no detg	SARS PLpro yeast	Pf growth 48h
CC1C(=NO)C(C)C(c2ccccc2)NC1c1ccccc1 (stereo not drawn)	–	·	–	–	–	–
Cc1cc(=O)n(CC(=O)Nc2ccc([N+](=O)[O-])cc2)c(-n2nc(C)cc2C)n1	–	·	–	·	·	·
Cc1cc2cc3c(cc2nc1SCc1ccc(C(=O)O)cc1)OCCO3	–	9.3µM	–	–	–	–
COc1ccccc1Oc1ccc2c(c1)C(=O)N(c1cccc3ncccc13)C2=O	–	–	–	–	–	–
COc1ccc(OCc2n(CC(=O)OC3CC(C)CCC3C(C)C)c3ccccc3[n+]2C)cc1 (stereo not drawn)	–	?	–	–	–	1µM
O=C(C1=C[C@@H]2[C@H]3C(=O)N(c4cccc(Cl)c4)C(=O)[C@H]3[C@@H](C(=O)c3ccc(Cl)cc3)N2C=C1)c1ccccc1	–	–	22µM	13µM	–	–
COc1ccc(-n2nc(C(=O)NCC(=O)NC3CCCC(C)C3C)c3ccccc3c2=O)cc1 (stereo not drawn)	–	–	–	–	–	?
CC(C)N1CCc2c(sc(NC(=O)c3ccc(S(=O)(=O)N4CCOCC4)cc3)c2C(N)=O)C1	–	4.1µM	–	–	–	?
O=C(CSc1nnc(NC(=O)c2ccco2)s1)Nc1ccc2c(c1)OCCO2	–	–	–	–	–	–
OC1CCCN(Cc2nc(Cc3ccccc3Cl)no2)C1 (stereo not drawn)	–	10µM	–	–	–	–
COc1ccc(CN2CCC(N3CCC(C(=O)N4CCOCC4)CC3)CC2)c(F)c1	–	10µM	–	–	–	–
Cc1ccc(S(=O)(=O)n2ccc(OC(=O)c3cccs3)n2)cc1	–	–	6.31µM	–	–	–
NC(=S)Nc1ccc(Cl)cc1Cl	–	–	–	–	–	–
Cc1c(Cl)c([N+](=O)[O-])nn1CC(=O)N1CCN(C23CC4CC(CC(C4)C2)C3)CC1	–	–	–	–	–	12µM
Cc1ccccc1NC(=O)CN1C(=O)CCn2nc(-c3cccn3C)cc21	–	·	–	·	·	·
CCc1cccc(C)c1NC(=O)CN1CCCN(Cc2ccccc2Cl)S1(=O)=O	–	·	–	·	·	·
CCC(C)(C)c1ccc(OCCCC[n+]2ccc(C)cc2)c(C(C)(C)CC)c1	–	3.7µM	–	–	–	1.9µM
CCOc1ccc(N2CC(C(=O)N3CCCCCC3)CC2=O)cc1 (stereo not drawn)	–	–	–	–	–	–
Cc1ccc(S(=O)(=O)N2[C@@H](c3ccccc3F)C(C(=O)O)=CC[C@H]2c2ccc(Cl)c(Cl)c2)cc1	–	12µM	–	–	–	?
Nc1c(N(CCCO)C(=O)C2CCCCC2)c(=O)[nH]c(=O)n1Cc1ccccc1	·	·	·	–	–	·
CCOC(=O)C1=C(C)NC2=C(C(=O)CCC2)C1c1cn(Cc2ccc(Cl)cc2Cl)nc1-c1ccccc1 (stereo not drawn)	?	0.738µM	–	–	–	0.117µM
CCCN1CCc2c(sc(NC(=O)c3ccc(S(=O)(=O)N4CCCC4)cc3)c2C(N)=O)C1	–	?	–	–	–	9.3µM
Cc1ccc(SC[C@H](Cc2ccccc2)N2CC[C@@H](NC(=O)OCc3ccccc3)CCC2=O)cc1	?	8.28µM	–	–	–	?
CN1CCN(C(c2ccccc2)c2sc3nc(-c4ccco4)nn3c2O)CC1 (stereo not drawn)	–	·	–	·	·	·
CCOC(=O)N1CCC(NC(=O)c2cc3c(-c4cccc(OC)c4)nn(C)c3s2)CC1	–	·	–	–	–	9.3µM
SMILES	AmpC detergent	Pf growth 96h	Sm TGR inh	AmpC inh no detg	SARS PLpro yeast	Pf growth 48h
CC(C)CC(OC(=O)c1ccco1)C(=O)NC1CCCCC1 (stereo not drawn)	32µM	–	–	–	–	–
CCc1ccc2nc(SCC(=O)N3CC(=O)Nc4ccccc43)c(C#N)cc2c1	–	11.7µM	–	–	–	–
O=C(CSc1nccn1Cc1ccccc1)NCc1ccco1	–	·	?	·	·	·
O=C(CN1C(=O)COc2ccccc21)NCCc1ccc(Cl)cc1	–	·	–	·	·	·
CC(=O)Nc1ccc(S(=O)(=O)NCCN2CCNC2=O)cc1Cl	–	7.4µM	–	–	–	?
COc1ccc(-c2c(C#N)c(SCC(=O)Nc3ccccc3C)nc(C)c2C(=O)Nc2ccccc2)cc1OC	–	·	–	·	·	·
CCOc1cc(C(=O)Nc2cc(OC)cc(OC)c2)ccc1OCC(=O)N1CCOCC1	–	?	–	–	–	?
